Results as given in paper PMC5540273 (PLoS ONE, 2017).

How the values were obtained:
Settings in all cases: concentration: 1 μM, replicates: in singlicate; n = 1
ADCK4 = system: ADCK4
AKT1 = system: AKT1
AKT2 = system: AKT2
AKT3 = system: AKT3
ALK = system: ALK
AMPK-alpha1 = system: T1, AMPK-alpha1
T1 construct: gene PRKAA1

AMPK-alpha2 = system: T2, AMPK-alpha2
T2 construct: gene PRKAA2

ANKK1 = system: ANKK1
ARK5 = system: T3, ARK5
T3 construct: gene NUAK1

ASK1 = system: T4, ASK1
T4 construct: gene MAP3K5

ASK2 = system: T5, ASK2
T5 construct: gene MAP3K6

AURKA = system: AURKA
AURKB = system: AURKB
AURKC = system: AURKC
AXL = system: AXL
BIKE = system: T6, BIKE
T6 construct: gene BMP2K

BLK = system: BLK
BMPR1A = system: BMPR1A
BMPR1B = system: BMPR1B
BMPR2 = system: BMPR2
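Further: KINOMEscan kinase panel screen.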

SMILES | %Inh (ADCK4) [%] | %Inh (AKT1) [%] | %Inh (AKT2) [%] | %Inh (AKT3) [%] | %Inh (ALK) [%] | %Inh (AMPK-alpha1) [%] | %Inh (AMPK-alpha2) [%] | %Inh (ANKK1) [%] | %Inh (ARK5) [%] | %Inh (ASK1) [%] | %Inh (ASK2) [%] | %Inh (AURKA) [%] | %Inh (AURKB) [%] | %Inh (AURKC) [%] | %Inh (AXL) [%] | %Inh (BIKE) [%] | %Inh (BLK) [%] | %Inh (BMPR1A) [%] | %Inh (BMPR1B) [%] | %Inh (BMPR2) [%]
Cl.NC(=O)c1cccc(Nc2nccc(Nc3ccc(Oc4c(Cl)cccc4Cl)c(Cl)c3)n2)c1 [GW659009] | 14 | 0 | 0 | 0 | 3 | 0 | 0 | 3 | 0 | 0 | 0 | 0 | 17 | 43 | 5 | 56 | 45 | 100 | 0 | 0
Oc1cc(Nc2ccnc3cc(I)ccc23)ccc1F [GW552771] | 38 | 0 | 16 | 0 | 34 | 15 | 1 | 0 | 18 | 0 | 4 | 0 | 8 | 8 | 3 | 5 | 80 | 56 | 99.9 | 6
CNC(=O)c1ccccc1Nc1nc(Nc2ccc(N3CCOCC3)cc2)ncc1Cl.Cl [GSK1576028] | 44 | 42 | 62 | 0 | 88 | 99.2 | 99.4 | 12 | 99.8 | 0 | 16 | 100 | 99.9 | 100 | 100 | 100 | 99.7 | 28 | 100 | 53
Cl.c1ccc(-c2ccc3c(Nc4ccc5[nH]ncc5c4)ccnc3c2)nc1 [GW440137] | 38 | 0 | 0 | 0 | 31 | 0 | 0 | 14 | 11 | 0 | 19 | 1 | 3 | 22 | 4 | 18 | 40 | 0 | 31 | 0
Nc1n[nH]c2cnc(-c3ccccc3)cc12 [SB-642124] | 24 | 0 | 8 | 0 | 30 | 0 | 30 | 23 | 0 | 6 | 0 | 4 | 32 | 100 | 0 | 99.4 | 0 | 0 | 53 | 33
O=C(O)C(F)(F)F.O=C(O)C(F)(F)F.O=c1[nH]ccc2nc(N[C@@H]3CCCNC3)nc(Nc3ccc(S(=O)(=O)N4CCOCC4)cc3)c12 [GSK2177277] | 0 | 0 | 0 | 0 | 97.4 | 97.6 | 98.1 | 98.1 | 100 | 0 | 19 | 96.8 | 97.6 | 100 | 99.9 | 100 | 95.6 | 0 | 90.8 | 98.6
C[C@@H]1CC[C@@H](C(=O)Nc2ccccc2)CN1c1cc(-c2ccc3c(N)n[nH]c3c2)nc(N)n1 [GSK2286062] | 14 | 0 | 7 | 0 | 0 | 13 | 0 | 3 | 19 | 0 | 2 | 4 | 16 | 26 | 0 | 9 | 0 | 0 | 0 | 0
COc1cc(Nc2nccc(-c3c(-c4cccc(NC(=O)c5c(F)cccc5F)c4)nn4ncccc34)n2)cc(OC)c1OC [GSK327238] | 93.7 | 0 | 11 | 17 | 20 | 9 | 48 | 29 | 97.4 | 0 | 8 | 99.1 | 92.5 | 70 | 91.3 | 7 | 99.6 | 3 | 0 | 0
COCCOCCOc1cc2ncc3c4ccc(C#N)cc4[nH]c3c2cc1OC | 0 | 5 | 0 | 0 | 0 | 30 | 1 | 63 | 12 | 6 | 0 | 51 | 83 | 62 | 44 | 100 | 21 | 0 | 0 | 0
COC(=O)Nc1nc2ccc(Oc3ccc(NC(=O)Nc4cc(C(F)(F)F)ccc4F)cc3)cc2n1C.Cl [GW692089] | 33 | 0 | 0 | 0 | 3 | 0 | 22 | 31 | 16 | 40 | 0 | 0 | 94.1 | 14 | 95 | 0 | 27 | 0 | 0 | 11
Cl.Cl.NCC(NC(=O)c1cc(-c2ccccc2)c(-c2ccnc3[nH]ccc23)s1)c1ccccc1 (stereo not shown) [GSK1321561] | 89 | 57 | 0 | 80 | 27 | 5 | 0 | 0 | 16 | 0 | 1 | 33 | 0 | 69 | 46 | 79 | 58 | 4 | 0 | 0
COc1cccc(NC(=O)NC2CCN(c3ccnc(Nc4cc(OC)c(OC)c(OC)c4)n3)C2)c1 (stereo not shown) [GSK1379763] | 59 | 0 | 7 | 0 | 45 | 0 | 0 | 40 | 18 | 0 | 11 | 75 | 55 | 89 | 13 | 78 | 0 | 0 | 0 | 8
CN1CCN(CCCNc2nccc(-c3c(-c4ccc(F)cc4)nn4cc(C(F)(F)F)ccc34)n2)CC1 [GW621581] | 97.1 | 0 | 0 | 0 | 9 | 0 | 19 | 0 | 21 | 6 | 0 | 0 | 11 | 0 | 10 | 11 | 50 | 0 | 0 | 0
COc1cc(Nc2ncc3c(C)nc(-c4cc5ccccc5[nH]4)n3n2)cc(OC)c1OC [GW869516] | 3 | 8 | 0 | 0 | 0 | 89 | 61 | 0 | 0 | 0 | 0 | 0 | 1 | 26 | 26 | 9 | 60 | 22 | 0 | 0
O=C(Nc1n[nH]c2nc(-c3ccc(O)cc3)ccc12)C1CC1 [SB-710363] | 0 | 0 | 0 | 61 | 0 | 0 | 0 | 0 | 0 | 18 | 12 | 11 | 47 | 0 | 37 | 32 | 12 | 8 | 34 | 16
O=C(Nc1n[nH]c2cc(-c3ccoc3)ccc12)C1CC1 [SB-738481] | 0 | 0 | 0 | 0 | 0 | 0 | 0 | 23 | 0 | 0 | 5 | 23 | 20 | 19 | 37 | 35 | 0 | 11 | 21 | 60
Cl.Cl.NCC(C(=O)Nc1cc(Br)c(-c2ccnc3[nH]ccc23)s1)c1ccccc1 (stereo not shown) [GSK1269851] | 95.7 | 61 | 25 | 66 | 39 | 0 | 0 | 0 | 0 | 0 | 26 | 81 | 9 | 53 | 57 | 99.8 | 0 | 78 | 0 | 30
Nc1ncc(-c2cccnc2)c2scc(-c3ccc4c(c3)CCN4C(=O)Cc3ccccc3)c12 [GSK683281] | 32 | 0 | 21 | 0 | 29 | 97.4 | 20 | 19 | 32 | 22 | 10 | 25 | 70 | 70 | 89 | 16 | 82 | 6 | 0 | 3
COc1cc(Nc2nccc(N3CCC(NC(=O)Nc4cccc(C(C)=O)c4)C3)n2)cc(OC)c1OC (stereo not shown) [GSK1379753] | 55 | 0 | 0 | 0 | 44 | 0 | 0 | 41 | 27 | 0 | 0 | 83 | 57 | 77 | 0 | 74 | 9 | 0 | 0 | 9
Cc1occc1-c1ncc(OC[C@@H](N)Cc2c[nH]c3ccccc23)cc1-c1ccc2[nH]nc(C)c2c1.O=C(O)C(F)(F)F [GSK682037] | 82 | 97 | 99.8 | 87 | 24 | 12 | 0 | 0 | 0 | 0 | 7 | 0 | 0 | 53 | 35 | 90.5 | 19 | 0 | 0 | 0
